Consider 8 molecules from PubChem BioAssay (Tox21).

Values without a mark were called inactive. Results filed as inconclusive are left out. Activity calls are given as the source filed them. Unless noted, calls follow the shape of the dose curve; as a rule, active = well fitted curve in the direction sought with a large enough effect in the repeat runs; inconclusive = weak or mixed curves; inactive = no such curve, though single readings can be large; an effect the other way counts as inactive or inconclusive.

The nature of test [1]: qHTS assay to identify small molecule agonists of the constitutive androstane receptor (CAR) signaling pathway - cell viability counter screen (AID 1224836). Also: nearly all actives have a fitted effect of over 45% in size. In a few lines: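 Double-stable HepG2 hepatoma cells (hCAR plus CYP2B6-2.2kb) are treated for 23 h at 37 C with test compounds in 15-point concentration series. PK11195 at 0.75 uM final is co-added. Cell viability is quantified by CellTiter-Fluor.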

A short description of test [2]: qHTS assay to identify small molecule antagonists of the constitutive androstane receptor (CAR) signaling pathway - cell viability counter screen (AID 1224837). Also: nearly all actives have a fitted effect of over 45% in size. The method, boiled down: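 HepG2-CYP2B6-hCAR cells, 2500/well, 4 hr pre-incubation; compound titration, 15 conc.; CITCO 50 nM final; 23 hr, 37 C/5% CO2; CellTiter-Fluor, fluorescence intensity.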
Test [3] has as its target Nuclear receptor subfamily 1 group I member 3 (Homo sapiens) (UniProt Q14994). As to the kind of experiment: qHTS assay to identify small molecule antagonists of the constitutive androstane receptor (CAR) signaling pathway (AID 1224838).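 Also: HepG2 cells stably expressing hCAR with CYP2B6 luciferase reporter stimulated by CITCO; nearly all actives have a fitted effect of over 40% in size.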 The method, boiled down:
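HepG2-CYP2B6-hCAR cells; 4 h pre-incubation; cpd (15 conc) + CITCO 50 nM final; 24 h, 37 C/5% CO2; ONE-Glo, luminescence.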

Test [4] shares this target. Description: qHTS assay to identify small molecule agonists of the constitutive androstane receptor (CAR) signaling pathway (AID 1224839).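 Also: HepG2 cells stably carrying human CAR and a CYP2B6 luciferase reporter; nearly all actives have a fitted effect of over 15% in size.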 The method, boiled down: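 Readout: firefly luciferase luminescence via ONE-Glo. System: HepG2 double-stable for hCAR and CYP2B6-2.2kb. Conditions: 15-point compound titration, PK11195 at 0.75 uM final, 24 h incubation.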
The nature of test [5]: qHTS assay to identify small molecule antagonists of the estrogen related receptor signaling pathway with the pleiotropic PPARgamma coactivator (PGC) from Tox21 10K library (AID 1224841; call rule not given here; also: actives are mostly falling curves and most rising ones were filed inactive; nearly all actives have a fitted effect of over 50% in size; also: potency is read from the fitted curve at half-maximal effect). In a few lines: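 PGC/ERR cell line, 2,000 cells/well; 6 h pre-incubation 37 C/5% CO2; compounds (DMSO) pinned in; 18 h, 37 C; One-Glo, 30 min RT; luminescence.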
The nature of test [6]: qHTS assay to identify small molecule agonists of the estrogen related receptor signaling pathway with the pleiotropic PPARgamma coactivator (PGC) from Tox21 10K library (AID 1224842). Also: nearly all actives have a fitted effect of over 15% in size. In a few lines: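 PGC/ERR reporter cells (NTP line) were seeded 2,000 per well, rested 6 h at 37 C/5% CO2, then pin-dosed with compounds in DMSO for 18 h at 37 C; luciferase read by One-Glo luminescence after 30 min at room temperature.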

The target of test [7] is Thyrotropin receptor (Homo sapiens) (UniProt P16473). As to the kind of experiment: qHTS assay to identify small molecule agonists of the thyroid stimulating hormone receptor (TSHR) signaling pathway (AID 1224843; calls by dose curve; also: nearly all actives have a fitted effect of over 45% in size). The method, boiled down: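 Cell line HEK293 with TSHR; density 800/well. Exposure 30 min RT. Readout HTRF cAMP (cAMP-d2/anti-cAMP-cryptate), 1 h RT before reading.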
Sequence of Thyrotropin receptor (Homo sapiens) (P16473 whole entry, looked up): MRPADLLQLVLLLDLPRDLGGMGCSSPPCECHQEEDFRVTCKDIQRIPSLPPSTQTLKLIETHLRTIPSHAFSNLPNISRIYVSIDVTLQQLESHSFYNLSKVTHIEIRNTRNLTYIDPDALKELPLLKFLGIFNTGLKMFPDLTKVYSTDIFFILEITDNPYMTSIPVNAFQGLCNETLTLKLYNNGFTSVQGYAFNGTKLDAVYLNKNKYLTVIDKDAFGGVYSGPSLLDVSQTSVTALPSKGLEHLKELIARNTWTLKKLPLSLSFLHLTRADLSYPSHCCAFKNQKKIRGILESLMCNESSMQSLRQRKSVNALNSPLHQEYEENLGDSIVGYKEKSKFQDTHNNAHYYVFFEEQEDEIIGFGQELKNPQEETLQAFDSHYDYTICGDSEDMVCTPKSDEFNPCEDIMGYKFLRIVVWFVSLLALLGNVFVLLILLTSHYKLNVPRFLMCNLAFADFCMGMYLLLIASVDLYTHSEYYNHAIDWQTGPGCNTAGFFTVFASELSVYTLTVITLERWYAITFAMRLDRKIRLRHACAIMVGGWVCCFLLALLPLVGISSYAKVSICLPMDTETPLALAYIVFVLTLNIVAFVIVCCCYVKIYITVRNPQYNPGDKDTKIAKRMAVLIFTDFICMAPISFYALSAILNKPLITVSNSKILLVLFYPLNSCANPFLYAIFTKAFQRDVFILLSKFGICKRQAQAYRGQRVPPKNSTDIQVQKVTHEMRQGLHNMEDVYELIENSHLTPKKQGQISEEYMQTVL

A short description of test [8]: qHTS assay to identify small molecule agonists of H2AX (AID 1224845; active = well fitted activation curve with a large enough effect in the signal ratio in the repeat runs, not every such curve was filed as active; the % refers to the signal ratio). In a few lines: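 Wild-type CHO-K1 cells plated overnight, then exposed 3 hr at 37C to compounds at 15 concentrations (0.76% DMSO). Lysed, then HTRF anti-pH2AX(S139)-cryptate/anti-H2AX-d2 detection after 24 hr at room temperature; emissions 665 and 620 nm.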
Test [9] in a line: qHTS assay to identify small molecule agonists of the hypoxia (HIF-1) signaling pathway (AID 1224846; active = well fitted activation curve with a large enough effect in the signal ratio in the repeat runs, not every such curve was filed as active; the % refers to the signal ratio). In a few lines: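 Cell line: CellSensor HRE-bla ME-180; 2,000 cells/well; 0.5% dialyzed FBS; 5 h preincubation; DMSO compound pin transfer; 17 h, 37C, 5% CO2; CCF4-AM added; bla FRET signal scored for activation.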
Test [10] can be described thus: qHTS assay to identify small molecule antagonists of the estrogen related receptor (ERR) signaling pathway from Tox21 library (AID 1224848). Also: nearly all actives have a fitted effect of over 50% in size. In a few lines:
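Screening used an ERR reporter line supplied by NTP, exposed for 18 h at 37 C to library compounds delivered in DMSO. Signal was luciferase luminescence developed with ONE-Glo at room temperature for 30 min.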

Test [11] is described as follows: qHTS assay to identify small molecule agonists of the estrogen related receptor (ERR) signaling pathway from Tox21 library (AID 1224849; calls by dose curve; also: nearly all actives have a fitted effect of over 15% in size). The conditions noted are these: ERR reporter cell line, ONE-Glo luciferase, 18 h. The method, boiled down: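 ERR cells, 6 h pre-incubation 37 C/5% CO2; cpd in DMSO pinned; 18 h 37 C; ONE-Glo added, 30 min RT; luminescence read. Agonist mode, qHTS.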

The nature of test [12]: qHTS RealTime-Glo MT Cell Viability Assay in HepG2 cells - 24 hour (AID 1224867). Also: nearly all actives have a fitted effect of over 50% in size. In a few lines:
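Cells + NanoLuc/prosubstrate dispensed (600 cells/well) → 5 h at 37 C/5% CO2 → compounds in DMSO transferred → 40 h incubation at 37 C, luminescence read at 0, 8, 16, 24, 32, 40 h.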

Test [13] in a line: qHTS RealTime-Glo MT Cell Viability Assay in HEK293 cells - 32 hour (AID 1224868). Also: nearly all actives have a fitted effect of over 50% in size. Also: potency is read from the fitted curve at half-maximal effect. The method, boiled down:
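Tox21 10K qHTS, HEK293, 600 cells/well, RealTime-Glo reagent co-dispensed with cells; 5 h preincubation, compound by pintool, 37 C, luminescence at 0–40 h.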

Test [14] in a line: A CellTox Green Cytotoxicity Assay to monitor cytotoxicity in HEK293 cells - 0 hour (AID 1224869). Also: nearly all actives have a fitted effect of over 50% in size. In a few lines:
(§1)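 Nonlytic real-time cytotoxicity: HEK293 + CellTox Green reagent plated, 5 h preincubation, pintool compound addition (23 nL in DMSO), 37 C for 40 h, fluorescence measured at successive time points.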

Test [15] in a line: qHTS RealTime-Glo MT Cell Viability Assay in HepG2 cells - 40 hour (AID 1224870). Also: nearly all actives have a fitted effect of over 50% in size. In a few lines: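 HepG2 cells mixed with RealTime-Glo MT reagents (NanoLuc plus cell-permeant prosubstrate) were seeded at 600 cells/well, incubated 5 h at 37 C/5% CO2, then pinned with compounds in DMSO; nonlytic luminescence tracked viability during 40 h treatment.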
Test [16] has as its target Luciferin 4-monooxygenase (Photinus pyralis) (UniProt P08659). Description: qHTS assay to identify small molecule inhibitors of firefly luciferase (AID 1224835). Also: nearly all actives have a fitted effect of over 25% in size. The method, boiled down: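 Quantitative HTS format; KM concentrations of both substrates. Purified P. pyralis FLuc activity quantified from luminescence images.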
Test [17] can be described thus: qHTS assay to identify small molecule antagonists of the estrogen related receptor signaling pathway with the pleiotropic PPARgamma coactivator (PGC) from Tox21 10K library - cell viability counter screen (AID 1224840; active = well fitted cell-killing curve with a large enough effect in the repeat runs, not every such curve was filed as active; also: nearly all actives have a fitted effect of over 40% in size; also: potency is read from the fitted curve at half-maximal effect). The method, boiled down:
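PGC/ERR cells, 2,000/well; 6 h pre-incubation 37 C/5% CO2; cpd in DMSO via pin tool; 17.5 h 37 C; CellTiter-Fluor, 30 min; fluorescence.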

Test [18] in a line: qHTS assay to identify small molecule agonists of the hypoxia (HIF-1) signaling pathway - cell viability counter screen (AID 1224844; calls by dose curve; also: nearly all actives have a fitted effect of over 50% in size). In a few lines:
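ME-180 HRE-bla cells, 2,000/well, 0.5% dialyzed FBS; 5 hr settle, 17 hr compound at 37C/5% CO2; CCF4-AM reporter read first, then CellTiter-Glo luminescence after 30 min RT.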

Test [19] is described as follows: qHTS assay to identify small molecule agonists of H2AX - cell viability counter screen (AID 1224847; calls by dose curve; also: nearly all actives have a fitted effect of over 30% in size; also: potency is read from the fitted curve at half-maximal effect). In a few lines:
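For this counter screen, overnight-attached CHO-K1 cells received test compounds (15 concentrations, 0.76% DMSO final); 3 hr later at 37C, CellTiter-Glo reagent was added and luminescence recorded after 30 min at room temperature.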

A short description of test [20]: A CellTox Green Cytotoxicity Assay to monitor cytotoxicity in HEK293 cells - 40 hour (AID 1224871). Also: nearly all actives have a fitted effect of over 45% in size. Also: potency is read from the fitted curve at half-maximal effect. In a few lines: as §1
% is scaled to controls: 0 for no effect and ±100 for the full control effect.

Sequence of Luciferin 4-monooxygenase (Photinus pyralis) (P08659 whole entry, looked up): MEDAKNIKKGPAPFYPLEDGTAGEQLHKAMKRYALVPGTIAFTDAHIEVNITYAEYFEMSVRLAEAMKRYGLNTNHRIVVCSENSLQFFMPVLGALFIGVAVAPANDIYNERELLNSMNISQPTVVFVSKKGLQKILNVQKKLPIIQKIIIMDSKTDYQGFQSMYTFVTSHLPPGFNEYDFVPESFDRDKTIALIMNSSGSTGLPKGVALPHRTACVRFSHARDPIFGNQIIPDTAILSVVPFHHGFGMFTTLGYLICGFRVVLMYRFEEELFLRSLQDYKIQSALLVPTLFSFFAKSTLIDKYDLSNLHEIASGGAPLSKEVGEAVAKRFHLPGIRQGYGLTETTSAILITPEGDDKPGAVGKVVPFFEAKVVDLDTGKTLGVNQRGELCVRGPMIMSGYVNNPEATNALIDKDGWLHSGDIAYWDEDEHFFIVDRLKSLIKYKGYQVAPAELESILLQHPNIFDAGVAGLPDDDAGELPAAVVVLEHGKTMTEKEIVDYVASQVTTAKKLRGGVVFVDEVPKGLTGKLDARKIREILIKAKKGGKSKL
Sequence of Nuclear receptor subfamily 1 group I member 3 (Homo sapiens) (Q14994 whole entry, looked up): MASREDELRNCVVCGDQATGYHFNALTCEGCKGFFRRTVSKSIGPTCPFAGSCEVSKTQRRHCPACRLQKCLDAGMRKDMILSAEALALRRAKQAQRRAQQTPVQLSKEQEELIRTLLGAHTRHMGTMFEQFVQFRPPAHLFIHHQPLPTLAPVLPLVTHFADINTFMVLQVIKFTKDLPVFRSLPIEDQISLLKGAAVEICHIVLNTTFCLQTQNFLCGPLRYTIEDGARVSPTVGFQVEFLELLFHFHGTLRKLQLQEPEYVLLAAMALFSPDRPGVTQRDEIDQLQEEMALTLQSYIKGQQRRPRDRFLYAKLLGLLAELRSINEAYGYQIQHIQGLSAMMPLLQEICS

With `Sc1nc2ccccc2s1`, the Potency entry in test [1], in test [2], in [3], in test [4], in test [5] and in test [6] was “inactive” throughout. Further, the Potency result in test [7], in test [8], in test [9], in [10], in test [12] and in [13] was “inactive” throughout. The Potency entry in test [14] and in test [15] was “inactive” each time. In addition, the activity change, positive = activation in [11] (at 92.4 µM (top of the series)) was 0.0626%.

For `O=[N+]([O-])c1ccc(O)cc1C(F)(F)F`, the Potency result in test [16], in [4], in test [5], in test [7], in test [18] and in [8] was “inactive” each time. Besides, the Potency entry in test [12] and in test [15] was “inactive” in each case. For the same molecule, the Potency in test [17] was 17.2 µM (active); in test [13], 34.7 µM (active). Further, in test [11] (at 92.4 µM (top of the series)), the activity change, positive = activation was -63.3%.

As to `CCOC(=O)Cn1cccc1-c1nc(-c2ccc(OC)cc2)c(-c2ccc(OC)cc2)s1`, the Potency entry in test [16], in test [3], in test [17], in [18], in [19] and in test [13] was “inactive” each time. For the same molecule, the Potency result in [14] and in test [20] was “inactive” each time.

Take `CCCCOC(=O)CC`: the Potency entry in test [1], in [2], in test [3], in [4], in [17] and in test [7] was “inactive” throughout. Also, the Potency entry in test [18], in test [8], in test [19], in [12], in test [13] and in [15] was “inactive” each time.

In the case of `Cc1cc(-c2ccc(N=Nc3cc(S(=O)(=O)O)c4ccccc4c3N)c(C)c2)ccc1N=Nc1cc(S(=O)(=O)O)c2ccccc2c1N`, the Potency entry in [16], in test [4], in [17], in test [6], in test [7] and in test [18] was “inactive” throughout. Moreover, the Potency result in test [8] and in test [15] was “inactive” in each case. The Potency was 12.3 µM (active) in test [5], 80.4 µM (active) in test [19] and 2.2 µM (active) in test [13]. Further, the activity change, positive = activation in [11] (at 92.4 µM (top of the series)) was -50.3%.

With `CCCCCCCCCCCCOCCOCCOCCOCCOCCOCCOCCOCCOCCO`, the Potency entry in test [16], in [4], in test [6], in test [8], in test [14] and in test [15] was “inactive” throughout. Further, the Potency in test [5] was 5.31 µM (active); in test [19] it was 55.2 µM (active); in test [13] it was 5.35 µM (active); in test [20], 10.7 µM (active). Also, the activity change, positive = activation in [11] (at 42.5 µM (top of the series)) is -54.8%.

For `Cc1ccc(-c2ccccc2)cc1`, the Potency result in [1], in test [2], in test [3], in test [4], in [17] and in [5] was “inactive” throughout. Also, the Potency entry in test [6], in test [7], in test [18], in test [8], in test [9] and in [19] was “inactive” in each case. Besides, the Potency result in [10], in test [14] and in [15] was “inactive” throughout. Also, the activity change, positive = activation in test [11] (at 92.4 µM (top of the series)) was -3.62%.

As for `Nc1cc(Cl)c(O)c(Cl)c1`, the Potency entry in test [1], in [2], in test [3], in test [17], in test [5] and in test [6] was “inactive” throughout. The Potency entry in [9], in test [10], in test [12], in [14] and in test [15] was “inactive” each time. The activity change, positive = activation in [11] (at 92.4 µM (top of the series)) was -4.45%.
